Data published in PubChem BioAssay (NCI).
About 79,000 compounds went through this panel and 15% of them were active in at least one assay; those are over-represented in the sample as a whole. Values without a mark were called inactive. The source made the active and inactive calls. Cut-off read from the data, not from the text of the source: active = growth inhibition above about 70%; inactive = the rest.

What was measured:
[1] = NCI Yeast Anticancer Drug Screen. Data for the rad50 strain (AID 155);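 note: 0% = growth of vehicle-only cultures of the same strain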; settings: S. cerevisiae rad50 strain growth inhibition, hits give high values
Summary of the method: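 Compounds were tested on a yeast strain with an engineered DNA damage repair alteration; the reported value is growth inhibition normalised to vehicle treatment.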

[2] = NCI Yeast Anticancer Drug Screen. Data for the mec2-1 strain (AID 157); settings: S. cerevisiae mec2-1 strain, hits give high values
Summary of the method: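 Each compound was tested on mec2-1 yeast, a strain altered in DNA damage repair or cell cycle control. Growth inhibition is reported relative to vehicle.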

[3] = NCI Yeast Anticancer Drug Screen. Data for the sgs1 mgt1 strain (AID 161);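 note: 0% = growth of cultures given vehicle only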; settings: S. cerevisiae sgs1 mgt1 strain, hits give high values
Summary of the method: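 Test agents were incubated with a DNA-repair-mutant yeast strain. Growth was then read and compared against vehicle-treated controls.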

[4] = NCI Yeast Anticancer Drug Screen. Data for the cln2 rad14 strain (AID 165);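 note: 0% = growth equal to vehicle treated cultures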; settings: S. cerevisiae cln2 rad14 strain, hits give high values
Summary of the method: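 Test compounds were added to cln2 rad14 yeast cultures; inhibition of growth was then determined by comparison with vehicle treatment.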

[5] = NCI Yeast Anticancer Drug Screen. Data for the bub3 strain (AID 167); settings: S. cerevisiae bub3 mutant strain, hits give high values
Summary of the method: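 Growth of a checkpoint-deficient yeast mutant is measured after compound exposure. Values represent inhibition relative to vehicle.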

[6] = NCI Yeast Anticancer Drug Screen. Data for the mlh1 rad18 strain (AID 175); settings: S. cerevisiae mlh1 rad18 strain growth inhibition, hits give high values
Summary of the method: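 Inhibition values reflect reduced growth of mutant yeast versus vehicle-treated controls following compound exposure; the mutations affect DNA damage repair.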

[7] = at 5.0 µM (retest, dose inferred, filed as 0.5)
[8] = at 50.0 µM (retest, dose inferred, filed as 5.0)

SMILES | growth inhibition [1, 7] | growth inhibition [1, 8] | growth inhibition ([1]; at 50.0 µM) | growth inhibition [2, 7] | growth inhibition [2, 8] | growth inhibition ([2]; at 50.0 µM) | growth inhibition [3, 7] | growth inhibition [3, 8] | growth inhibition ([3]; at 50.0 µM) | growth inhibition [4, 7] [%] | growth inhibition [4, 8] | growth inhibition ([4]; at 50.0 µM) | growth inhibition [5, 7] [%] | growth inhibition [5, 8] | growth inhibition ([5]; at 50.0 µM) | growth inhibition [6, 7] | growth inhibition [6, 8] | growth inhibition ([6]; at 50.0 µM)
O=[N+]([O-])c1cccc2c[n+](Cc3ccccc3)ccc12 | -1% | 24% | 41.7% | -1% | 19% | 1.65% | -4% | 18% | 10.1% | -13 | 15% | 38.4% | -7 | -5% | -1.05% | -7% | 12% | 12.3%
C#CCNC1=CC(=O)CCC1 | -14% | 16% | -12.1% | 0% | -1% | 9.55% | -3% | -10% | -4.55% | 17 | 6% | 58.5% | 14 | -13% | 35.5% | -4% | 1% | 17.6%
Cc1[nH]nc(C(=O)N/N=C/c2cccs2)c1N=NN(C)C | 73% (active) | 96% (active) | 97.2% (active) | 15% | 98% (active) | 82.9% (active) | 19% | 73% (active) | 97% (active) | -3 | 96% (active) | 99.3% (active) | -1 | 95% (active) | 87.6% (active) | 80% (active) | 98% (active) | 99% (active)
CCCCCCC(OCCC)OCCC | -4% | -3% | 35.8% | -28% | -1% | -15.6% | -3% | -1% | 5% | -2 | 1% | 74% (active) | -10 | -6% | -0.5% | -2% | -1% | 38.4%
C=C(CN1CCOCC1)C(=O)c1ccccc1 | -23% | 66% | 74.5% (active) | 18% | 80% (active) | 90.2% (active) | 8% | 73% (active) | 85.5% (active) | -16 | 24% | 60.9% | 3 | 72% (active) | 91% (active) | -13% | 92% (active) | 95% (active)
CC(=O)C(C(=O)CCSCCO)C(SCCO)c1ccc(Cl)c(Cl)c1 (configuration not stated) | -1% | 64% | 59.4% | -3% | 63% | 79% (active) | -1% | 81% (active) | 71.8% (active) | -4 | 55% | 40.1% | -6 | 70% (active) | 62.4% | -3% | 73% (active) | 73.8% (active)
COc1ccc(CC2=CC(=O)C(=O)C=C2C)cc1 | 2% | 27% | 47.4% | 0% | 29% | 11.2% | 9% | 39% | 47% | 0 | 4% | 11.2% | -2 | 21% | 38% | 14% | 51% | 36.4%
CS(=O)(=O)C(c1nc2nnc(NC(=O)Nc3ccc(Cl)cc3)n2[nH]c1=O)c1nc2nnc(NC(=O)Nc3ccc(Cl)cc3)n2[nH]c1=O | -14% | 11% | 32.2% | -20% | 23% | 74.5% (active) | 1% | -7% | 24.6% | -36 | 3% | 30.6% | -41 | 19% | 71.3% (active) | -19% | 32% | 62.5%
O=C(O)c1ccccc1/C=N/O | 1% | -4% | 1.5% | 2% | -2% | -4.2% | 0% | -2% | 3% | -2 | 1% | 93% (active) | 0 | -1% | 4.4% | 0% | -3% | 6.7%
O=C1c2ccccc2C(=O)N1CCn1ccc(NC(c2ccccc2)(c2ccccc2)c2ccccc2)nc1=O | 48% | 48% | 66.3% | 28% | 28% | 74.9% (active) | 50% | 50% | 67.2% | 5 | 5% | 80.6% (active) | 27 | 27% | 79.2% (active) | 44% | 44% | 65.3%
CCN(CC)c1cc(Nc2c3ccc(Cl)cc3nc3cc(Cl)ccc23)ccc1O | 1% | 4% | 34.5% | -39% | -3% | -11.2% | -3% | -4% | -4.35% | -6 | -3% | 71.7% (active) | -5 | -10% | 0.75% | 0% | -2% | -0.95%
CCCCC(Cc1ccccc1)(C(=O)O)c1ccccc1 (configuration not stated) | 11% | 98% (active) | 99% (active) | 18% | 98% (active) | 98.2% (active) | 16% | 99% (active) | 98.9% (active) | 31 | 99% (active) | 98% (active) | 3 | 97% (active) | 96% (active) | 14% | 99% (active) | 98.8% (active)
Cc1[nH]c2ccccc2c1-c1ccccc1 | -126% | 98% (active) | 99.5% (active) | -48% | 99% (active) | 99.6% (active) | -65% | 98% (active) | 99.5% (active) | -53 | 99% (active) | 99% (active) | -62 | 98% (active) | 99.4% (active) | -122% | 98% (active) | 99.5% (active)
CCOC(=O)/C=C(/Cl)C(=O)OCC | 12% | 98% (active) | 98.5% (active) | 5% | 99% (active) | 99.4% (active) | 7% | 98% (active) | 99.5% (active) | 1 | 99% (active) | 99% (active) | 18 | 99% (active) | 99.2% (active) | 6% | 99% (active) | 99.1% (active)
O=c1oc2ccccc2c(O)c1/C=N/C(=S)Nc1ccccc1 | 13% | 93% (active) | 71% (active) | -3% | 87% (active) | 34.5% | 6% | 88% (active) | 18.5% | 0 | 32% | 20.8% | 12 | 92% (active) | 46.9% | 9% | 97% (active) | 76% (active)
O=c1oc2ccccc2c(O)c1/C=N/C(=S)NCCc1ccccc1 | 29% | 88% (active) | -11.6% | 30% | 95% (active) | -22.4% | 32% | 92% (active) | -6.05% | 26 | 40% | -27.8% | 44 | 96% (active) | -10.2% | 32% | 93% (active) | -5.75%
Nc1ccc(S(=O)(=O)Nc2ccccc2)cc1 | -4% | 42% | -7.35% | 7% | 7% | -9.35% | -1% | 3% | 26.1% | 0 | -6% | 50.7% | 37 | -1% | -2.1% | 0% | 4% | 4.25%
O=C1OC(c2ccccc2)(c2ccc(-c3ccccc3O)cc2)c2ccccc21 (configuration not stated) | 87% (active) | 90% (active) | 94.2% (active) | 71% (active) | 92% (active) | 95.1% (active) | 89% (active) | 93% (active) | 93% (active) | 60 | 90% (active) | 92.9% (active) | 61 | 90% (active) | 95.1% (active) | 92% (active) | 91% (active) | 93.5% (active)
CC1(c2ccc(Cl)cc2)OC(=O)c2c1ccc1ccccc21 (configuration not stated) | 13% | 55% | 97.7% (active) | -1% | 53% | 93.6% (active) | 7% | 55% | 98% (active) | 2 | 47% | 88.8% (active) | 22 | 52% | 97.8% (active) | -1% | 75% (active) | 96% (active)
